For twelve molecules, inhibition, activation (% of control) and activation results are on record in PubChem BioAssay.

Assay [1] in a line: STAT3 reporter inhibitors, retest of hits, confirmation, U3A cells, luciferase, luminescence (AID 1265;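 active = inhibition above the hit cutoff computed for the primary STAT3 screen, cut at about 44% in these data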;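 also: 0% = IL-6 plus DMSO and 100% = IL-6 plus nifuroxazide control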). Conditions: IL-6 STAT3 luciferase reporter, at 5.7 µM, hits give high values, cell line lacks STAT1.
A short description of assay [2]: NF-kB reporter inhibitors in human cells, confirmation, counter-screen for STAT3 inhibitor project, cell-based, HEK293T, luciferase, TNF-alpha stimulus (AID 1308).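 Also: 0% = TNF-alpha with DMSO and 100% = TNF-alpha with MG high control.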 The following applies: TNF-alpha induced, at 5.7 µM, hits give high values. (In general: Counterscreens check selectivity or assay interference.)
Assay [3] in a line: STAT1 reporter inhibitors, IFN-gamma induced, confirmation, counter-screen for STAT3 inhibitor project, cell-based, NIH 3T3, luciferase luminescence (AID 1317;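 active = inhibition above the mean plus 3 SD of solvent-only control wells, limit set per screening run, cut at about 16% in these data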;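 also: 0% = DMSO with IFN-gamma and 100% = nifuroxazide control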). Conditions: NIH 3T3 STAT1-luciferase reporter, at 5.7 µM, hits give high values.
Assay [4] addresses Insulin-degrading enzyme (Homo sapiens) (UniProt P14735). The assay can be described thus: human IDE inhibitors in live cells, confirmation, fluorescence polarization, HEK cells, FAbetaB substrate (AID 435028;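 active = mean inhibition across triplicate wells above the cutoff set by the earlier primary insulin-degrading enzyme screen, cut at about 16% in these data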;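 also: 0% = DMSO wells and 100% = 60 µM reference IDE inhibitor Ii1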). The following applies: FAbetaB cleavage, at 5.59 µM, hits give high values. For orientation: Polarisation of emitted light reports the rotation of a fluorescent probe.
Assay [5] can be described thus: cytotoxicity in HEK cells, cytotoxicity control for IDE inhibitor project, cell-based, luminescence (AID 449730; in the data active = inhibition above about 22%;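 also: 0% = vehicle wells and 100% = reference cytotoxic drug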). The following applies: HEK293 cytotoxicity, ATP luminescence; at 5.59 µM; hits give high values.
Assay [6] addresses Photoreceptor-specific nuclear receptor (Homo sapiens) (UniProt Q9Y5X4). In words: NR2E3 agonist confirmation in cells, cell-based, luminescence, CHO-S two-hybrid (AID 624378;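 active = average inhibition above a cutoff equal to the mean inhibition of all tested compounds plus one SD, cut at about 70% in these data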;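 also: 0% = DMSO in NR2E3 cells and 100% = DMSO in cells lacking NR2E3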). Conditions: CHO-S mammalian two-hybrid NR2E3-NCOR, luciferase luminescence; at 3.98 µM; hits give high values.
Assay [7] in a line: GAL4-VP16 reporter modulators, confirmation, counter-screen for NR2E3 agonist project, cell-based, luminescence, CHO-S, high throughput (AID 624379;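 active = mean inhibition above a cutoff equal to the average over all tested compounds plus one standard deviation, cut at about 70% in these data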;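 also: luciferase from a UAS reporter driven by GAL4-VP16 transactivation; 0% = DMSO with VP16-transfected cells and 100% = DMSO with cells lacking VP16; higher means less reporter light so more repression of VP16 activity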). Conditions: CHO-S GAL4-VP16 luciferase reporter, at 3.98 µM, hits give high values.
The nature of assay [8]: Gal4-VP16 luciferase reporter inhibitors, counter-screen for COUP-TFII antagonist project, cell-based, luminescence, HEK293 (AID 687007; in the data active = inhibition above about 13%). Conditions: at 8.5 µM, hits give high values.
The target of assay [9] is COUP transcription factor 2 (Homo sapiens) (UniProt P24468). In words: NR2F2 transcriptional activity inhibitors, confirmation, cell-based, luciferase reporter, HEK293, triplicate (AID 687008;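 active = mean inhibition over three repeats above a set limit taken from the earlier primary screen, cut at about 38% in these data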;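 also: 100% = cells given the luciferase reporter alone without the COUP-TF2 vector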). Conditions: HEK293 NGFI-A luciferase reporter, luminescence; at 8.5 µM; hits give high values. For orientation: A reporter such as luciferase makes a cellular process visible.
Assay [10] in a line: STAT1 signaling activators, confirmation, cell-based, HTS, luciferase reporter (AID 1262;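 active = activation above a set limit carried over from the earlier primary STAT1 screen, cut at about 140% in these data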;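 also: simple ratio to median IFN-gamma plus DMSO wells so 0% means no light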). Conditions: NIH 3T3 STAT1-luciferase reporter, IFN-gamma potentiation, luminescence; at 5.7 µM; hits give high values; 100% = IFN-gamma EC80 alone, no compound.
Assay [11] is described as follows: NF-kB reporter activators, TNF-alpha stimulated, counter-screen for STAT1 activator project, cell-based, HEK293T, luciferase luminescence (AID 1306;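 active = activation above the mean of solvent-only control wells plus 3 SD, set per campaign, cut at about 130% in these data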;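 also: TNF-alpha given at a submaximal dose yielding about 80% of full reporter signal; values are well signal over median control so 100% means no change and 0% no light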). Conditions: at 5.7 µM, hits give high values, 100% = TNF-alpha with vehicle only.
The target in assay [12] is Signal transducer and activator of transcription 3 (Homo sapiens) (UniProt P40763). In words: STAT3 reporter activation by STAT1 hits, confirmation, counter-screen for STAT1 activator project, U3A cells, luciferase, luminescence (AID 1316;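 active = activation above the solvent-only control well mean plus 3 SD, set per plate batch, cut at about 110% in these data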;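 also: 0% = no luminescence and 100% = median IL-6 plus DMSO wells; higher means more STAT3 reporter activation so hits are non-selective activators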). Conditions: IL-6, luminescence, at 5.7 µM, hits give high values, 100 = IL-6 alone, no compound effect, cells lack STAT1.
For assay [13], the system named is DAF-12 nuclear receptor (Heterodera glycines), GAL4-LBD fusion. The assay can be described thus: H. glycines DAF-12 receptor agonists, confirmation, cell-based, luminescence, HEK293, GAL4-LBD fusion (AID 743050;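 active = mean activation over triplicate wells above the hit cutoff derived from the earlier primary screen, cut at about 11% in these data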;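 also: 0% = DMSO low control and 100% = 2 mM sodium butyrate high control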). Conditions: HEK293 GAL4-hgDAF12 luciferase reporter, agonist mode; at 6.8 µM; hits give high values; percent of butyrate response.
Assay [14] has as its target Oxysterols receptor LXR-beta (Homo sapiens) (UniProt P55055). The assay can be described thus: LXR agonists, Gal4 luciferase reporter, confirmation, counter-screen for hgDAF-12 agonist project, cell-based, luminescence, HEK293, H. glycines campaign (AID 743051;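 active = mean activation of the triplicate above a set limit carried over from the primary screen, none filed active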). Conditions: 24 h, at 6.8 µM, hits give high values.
For assay [15], the target named is Neuropeptide Y receptor type 2 (Homo sapiens) (UniProt P49146). The assay can be described thus: NPY-Y2 potentiators or agonists, confirmation, cell-based (AID 1539; in the data active = activation above about 33%). Conditions: cell-based NPY-Y2 potentiator/agonist assay; at 3.6 µM; hits give high values.
The target in assay [16] is Neuropeptide Y receptor type 1 (Homo sapiens) (UniProt P25929). The assay can be described thus: NPY-Y1 potentiators or agonists, counter-screen for NPY-Y2 potentiator project, cell-based, fluorescence (AID 1651; in the data active = activation above about 45%;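 also: cells stimulated with submaximal NPY then isoproterenol with phosphodiesterase inhibitor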). Conditions: Y1 HEK293-CNG cells, membrane potential fluorescence; at 3.6 µM; hits give high values.
The target is the same in assay [17]. The assay can be described thus: NPY-Y1 direct agonists, selectivity assay for NPY-Y2 potentiator project, cell-based, fluorescence (AID 1702;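 active = activation above the mean of DMSO-only control wells plus 3 SD, cut at about 18% in these data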;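 also: cells stimulated with 1 µM isoproterenol plus the PDE inhibitor Ro 20-1724; 0% = isoproterenol with DMSO and no NPY and 100% = 40 nM NPY; Y1 agonists lower the membrane potential dye signal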). Conditions: HEK293 Y1-CNGC, membrane potential fluorescence, agonism; at 3.6 µM; hits give high values.
The nature of assay [18]: CNGC cAMP sensor activity inhibitors, counter-screen for NPY-Y2 potentiator project, cell-based, HEK293-CNG parental, membrane potential fluorescence (AID 1703;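 active = inhibition above the control-well mean plus 3 SD of those wells, cut at about 22% in these data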;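 also: 0% = DMSO with isoproterenol and 100% = DMSO without isoproterenol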). Conditions: isoproterenol cAMP, at 3.6 µM, hits give high values.
Assay [19] has as its target Neuropeptide Y receptor type 2 (Homo sapiens) (UniProt P49146). In words: NPY-Y2 direct agonists, counter-screen for NPY-Y2 potentiator project, cell-based, fluorescence (AID 1710;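 active = activation above the mean of solvent-only control wells plus 3 SD, cut at about 10% in these data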;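 also: cells stimulated by isoproterenol with no NPY added so direct agonism is tested; 0% = DMSO with isoproterenol alone and 100% = NPY at EC100 plus isoproterenol; agonism lowers probe fluorescence through less cAMP and CNG channel opening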). The following applies: HEK293 Y2/CNGC cells, membrane potential fluorescence, agonist mode; at 3.6 µM; hits give high values.
A short description of assay [20]: KLF5 expression inhibitors, confirmation, DLD-1 cells, luminescence (AID 1834;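 active = inhibition above a set limit taken from the earlier primary screen, cut at about 63% in these data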;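 also: 0% = DMSO wells and 100% = LY294002 at 200 µM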). Conditions: DLD-1 KLF5 promoter firefly luciferase reporter, at 4 µM, hits give high values.
A short description of assay [21]: cytotoxicity in rat IEC-6 cells, cytotoxicity control for KLF5 inhibitor project, cell-based, luminescence, triplicate (AID 1905; in the data active = inhibition above about 23%;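 also: cells exposed to compounds for 48 hours before viability read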). Conditions: IEC-6 rat intestinal cells, viability luminescence; at 4 µM; hits give high values.
Assay [22] concerns Fam108b (Abhd17b) serine hydrolase [Mus musculus]. In words: mouse Fam108b serine hydrolase inhibitors, confirmation, counter-screen for RBBP9 inhibitor project, biochemical, fluorescence polarization, triplicate (AID 1978;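 active = inhibition above a limit from the primary screen, the mean over all compounds plus 3 SD, cut at about 19% in these data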;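 also: 0% = median of active Fam108b wells and 100% = catalytically dead S170A mutant; inhibitors free the probe so polarization falls as inhibition rises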). Conditions: recombinant Fam108b, FP-Rh probe fluorescence polarization; at 9.51 µM; hits give high values.
For assay [23], the target named is Protein phosphatase methylesterase 1 (Homo sapiens) (UniProt Q9Y570). In words: PME-1 inhibitor activity retest, confirmation, biochemical, fluorescence polarization, FP-Rh probe, triplicate (AID 2171;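 active = inhibition above the hit cutoff set in the earlier primary screen, cut at about 27% in these data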;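 also: 0% = enzyme with DMSO and 100% = wells lacking PME-1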). Conditions: recombinant PME-1, FP-Rh probe fluorescence polarization; at 5.9 µM; hits give high values.
Assay [24] in a line: growth loss of phage-infected RecBCD+ E. coli, confirmation, RecBCD inhibitor project, absorbance, E. coli V66, T4 gene 2 phage (AID 651982;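 active = mean inhibition over triplicates exceeding the hit threshold derived in the original primary screen, cut at about 11% in these data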). The following applies: E. coli V66 + T4 2- phage, growth OD; at 11.9 µM; hits give high values.
The nature of assay [25]: E. coli viability inhibition, counter-screen for RecBCD inhibitor project, absorbance, high throughput (AID 651983; in the data active = inhibition above about 20%;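 also: E. coli strain V66 grown with compound alone and no phage infection; 0% = bacteria with DMSO vehicle only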). Conditions: absorbance (OD) growth, at 11.9 µM, hits give high values.
A short description of assay [26]: growth loss of phage-infected AddAB-carrying E. coli, confirmation, counter-screen for RecBCD inhibitor project, absorbance, E. coli V3065, T4 phage (AID 651984;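 active = mean inhibition above the solvent-only control wells' mean plus 3 SD, cut at about 22% in these data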;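 also: higher means less bacterial growth from phage killing when AddAB is blocked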). The following applies: E. coli expressing H. pylori AddAB + T4 phage, OD growth; at 11.9 µM; hits give high values; gene 2 mutant T4, recBCD-deleted host.

Values without a mark were called inactive. This is one part of the list. Active and inactive are the calls of the source.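 The calls were made as follows, unless noted: active = inhibition above the mean of solvent-only control wells plus 3 SD, cutoff set per campaign (cut at about 13% in these data); inactive = the rest.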

Chain of Neuropeptide Y receptor type 1 (Homo sapiens) (P25929 whole entry, looked up): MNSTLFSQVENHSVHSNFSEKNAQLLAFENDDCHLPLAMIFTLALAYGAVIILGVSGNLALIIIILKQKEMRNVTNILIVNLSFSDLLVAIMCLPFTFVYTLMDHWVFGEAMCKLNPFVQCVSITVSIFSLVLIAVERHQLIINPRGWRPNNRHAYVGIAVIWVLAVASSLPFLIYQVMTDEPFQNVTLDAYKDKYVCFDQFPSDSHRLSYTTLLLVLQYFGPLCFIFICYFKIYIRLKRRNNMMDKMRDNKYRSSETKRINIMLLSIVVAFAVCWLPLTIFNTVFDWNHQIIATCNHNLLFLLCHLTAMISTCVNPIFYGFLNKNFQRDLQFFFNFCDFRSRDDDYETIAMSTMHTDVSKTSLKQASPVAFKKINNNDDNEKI
Chain of Oxysterols receptor LXR-beta (Homo sapiens) (P55055 whole entry, looked up, the tested form may be a part): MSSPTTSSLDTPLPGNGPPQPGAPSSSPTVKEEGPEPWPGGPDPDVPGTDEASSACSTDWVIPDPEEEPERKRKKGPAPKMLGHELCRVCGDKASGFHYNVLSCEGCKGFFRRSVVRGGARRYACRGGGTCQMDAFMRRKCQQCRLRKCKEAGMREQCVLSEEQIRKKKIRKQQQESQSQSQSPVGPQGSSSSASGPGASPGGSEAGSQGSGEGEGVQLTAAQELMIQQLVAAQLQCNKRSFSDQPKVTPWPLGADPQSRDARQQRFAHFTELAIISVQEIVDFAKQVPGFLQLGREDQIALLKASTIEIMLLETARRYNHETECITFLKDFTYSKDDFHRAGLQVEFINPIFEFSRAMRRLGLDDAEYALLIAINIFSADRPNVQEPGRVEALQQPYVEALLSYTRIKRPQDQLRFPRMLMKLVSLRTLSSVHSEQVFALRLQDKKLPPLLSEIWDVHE
Chain of Neuropeptide Y receptor type 2 (Homo sapiens) (P49146 whole entry, looked up): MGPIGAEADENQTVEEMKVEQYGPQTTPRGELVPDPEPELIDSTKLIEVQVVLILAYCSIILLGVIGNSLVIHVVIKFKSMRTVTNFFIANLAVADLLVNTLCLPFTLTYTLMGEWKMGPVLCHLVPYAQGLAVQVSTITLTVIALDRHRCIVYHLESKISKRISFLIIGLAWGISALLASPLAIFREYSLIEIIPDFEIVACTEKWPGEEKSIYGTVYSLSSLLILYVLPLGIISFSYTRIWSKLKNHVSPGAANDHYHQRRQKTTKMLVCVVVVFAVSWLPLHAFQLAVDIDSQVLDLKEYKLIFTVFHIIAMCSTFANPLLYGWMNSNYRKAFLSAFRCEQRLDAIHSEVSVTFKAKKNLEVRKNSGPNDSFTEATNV
Chain of Photoreceptor-specific nuclear receptor (Homo sapiens) (Q9Y5X4 whole entry, looked up, the tested form may be a part): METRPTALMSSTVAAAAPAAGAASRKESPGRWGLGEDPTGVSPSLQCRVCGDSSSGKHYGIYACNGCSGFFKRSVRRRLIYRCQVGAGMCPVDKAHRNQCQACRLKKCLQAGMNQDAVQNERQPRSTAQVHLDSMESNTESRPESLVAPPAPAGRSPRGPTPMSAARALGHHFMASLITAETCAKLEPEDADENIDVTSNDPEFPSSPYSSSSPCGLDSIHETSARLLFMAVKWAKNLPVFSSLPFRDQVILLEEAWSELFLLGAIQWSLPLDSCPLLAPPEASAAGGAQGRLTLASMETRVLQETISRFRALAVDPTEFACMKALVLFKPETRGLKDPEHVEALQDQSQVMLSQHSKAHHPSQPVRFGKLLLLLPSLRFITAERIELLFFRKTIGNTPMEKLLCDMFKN
Chain of COUP transcription factor 2 (Homo sapiens) (P24468 whole entry, looked up): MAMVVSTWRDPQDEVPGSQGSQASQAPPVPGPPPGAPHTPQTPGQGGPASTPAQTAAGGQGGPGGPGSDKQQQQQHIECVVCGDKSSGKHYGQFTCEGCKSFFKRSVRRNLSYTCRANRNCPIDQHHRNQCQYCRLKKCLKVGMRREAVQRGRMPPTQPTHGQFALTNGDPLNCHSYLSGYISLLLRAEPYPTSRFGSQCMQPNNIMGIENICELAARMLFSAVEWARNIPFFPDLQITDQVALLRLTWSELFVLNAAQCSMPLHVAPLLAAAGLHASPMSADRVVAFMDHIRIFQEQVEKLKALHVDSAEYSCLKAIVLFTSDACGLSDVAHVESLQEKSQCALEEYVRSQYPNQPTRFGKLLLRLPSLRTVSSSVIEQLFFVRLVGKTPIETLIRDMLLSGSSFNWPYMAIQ
Chain of Insulin-degrading enzyme (Homo sapiens) (P14735 whole entry, looked up): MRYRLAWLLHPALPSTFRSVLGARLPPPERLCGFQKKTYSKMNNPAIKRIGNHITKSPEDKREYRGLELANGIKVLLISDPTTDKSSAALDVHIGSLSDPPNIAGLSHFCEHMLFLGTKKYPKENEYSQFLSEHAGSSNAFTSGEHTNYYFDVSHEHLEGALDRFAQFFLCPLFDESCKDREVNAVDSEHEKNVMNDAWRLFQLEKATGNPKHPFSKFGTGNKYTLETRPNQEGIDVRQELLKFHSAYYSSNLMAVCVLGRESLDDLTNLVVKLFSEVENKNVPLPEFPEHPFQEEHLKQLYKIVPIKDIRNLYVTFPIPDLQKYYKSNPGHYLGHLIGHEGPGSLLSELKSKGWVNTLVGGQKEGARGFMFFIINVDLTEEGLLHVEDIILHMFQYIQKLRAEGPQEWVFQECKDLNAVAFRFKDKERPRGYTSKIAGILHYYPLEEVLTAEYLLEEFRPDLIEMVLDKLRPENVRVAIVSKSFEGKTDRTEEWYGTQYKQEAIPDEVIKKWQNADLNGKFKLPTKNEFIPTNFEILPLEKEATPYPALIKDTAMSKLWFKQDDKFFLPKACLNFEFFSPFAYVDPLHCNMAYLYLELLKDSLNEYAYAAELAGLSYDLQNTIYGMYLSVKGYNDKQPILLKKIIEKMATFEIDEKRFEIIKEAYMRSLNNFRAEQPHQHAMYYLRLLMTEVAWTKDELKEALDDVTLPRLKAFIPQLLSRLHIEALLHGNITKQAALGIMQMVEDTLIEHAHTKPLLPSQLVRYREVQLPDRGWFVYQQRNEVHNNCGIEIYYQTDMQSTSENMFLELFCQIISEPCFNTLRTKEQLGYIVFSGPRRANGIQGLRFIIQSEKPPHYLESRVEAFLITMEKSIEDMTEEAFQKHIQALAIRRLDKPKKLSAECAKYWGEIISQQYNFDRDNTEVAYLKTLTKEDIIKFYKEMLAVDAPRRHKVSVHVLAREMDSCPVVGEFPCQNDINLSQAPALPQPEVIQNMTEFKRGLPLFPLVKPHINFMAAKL
Chain of Protein phosphatase methylesterase 1 (Homo sapiens) (Q9Y570 whole entry, looked up): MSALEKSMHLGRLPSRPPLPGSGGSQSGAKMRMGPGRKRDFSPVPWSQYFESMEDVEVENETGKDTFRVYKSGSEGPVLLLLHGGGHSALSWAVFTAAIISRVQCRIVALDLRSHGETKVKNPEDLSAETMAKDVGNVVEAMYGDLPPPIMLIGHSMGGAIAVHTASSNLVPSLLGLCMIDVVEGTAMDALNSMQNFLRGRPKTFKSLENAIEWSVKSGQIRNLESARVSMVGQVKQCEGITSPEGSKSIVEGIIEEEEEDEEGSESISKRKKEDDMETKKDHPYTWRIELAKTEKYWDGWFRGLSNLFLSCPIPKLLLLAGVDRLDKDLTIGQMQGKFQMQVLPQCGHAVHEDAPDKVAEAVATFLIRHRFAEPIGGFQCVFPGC

With `CC(C)OCCCNc1ncnc2c1[nH]c1ccc(F)cc12`, the inhibition (usually the drop in the measured response relative to a control, in per cent) in assay [1] was 78.6% (active); in assay [2], 33.4% (active); in assay [3] it was 31.1% (active); in [4], 17.2% (active); in [5] it was 75.2% (active); in assay [6], 96.7% (active). The inhibition was 81.3% (active) in assay [7], -32.6% in [8] and 63.3% (active) in assay [9].

On to `O=C(Nc1ccc(NC(=O)c2cccs2)cn1)c1ccco1`, for which the inhibition in [1] is 20.3%; in [2], -29.5%; in [3], -92.3%.

In the case of `Cc1cc(Cl)ccc1OCc1nc(-c2ccncc2)no1`, the activation (% of control) in [10] was 165% (active); in assay [11], 138% (active); in assay [12], 106%. Further, the activation in assay [13] was 15.6% (active); in assay [14], 0.57%.

As to `N#Cc1nc(COc2ccc(-c3ccccc3)cc2)oc1NCc1cccnc1`, the inhibition in [1] was 35.1%; in [2], 2.23%; in [3], 12.9%.

`OCCn1c(-c2ccccc2)csc1=Nc1ccccc1`: the inhibition is 14% in assay [1], -12% in [2] and -20.1% in [3].

On to `COc1cc(/C=N/O)ccc1OCc1ccc([N+](=O)[O-])cc1`, for which the activation (% of control) is 234% (active) in assay [10], 131% in [11] and 123% (active) in assay [12]. For the same molecule, the activation in [13] was 15.5% (active); in [14], 0.71%.

As to `C=CC[n+]1c(-c2ccc(C)cc2)csc1NNC(=O)Nc1ccccc1`, the inhibition in assay [1] is 51.1% (active); in assay [2], 18.4% (active); in [3], 16.9% (active).

Take `Oc1c(Cl)cc(Cl)c(Cl)c1Cc1c(O)c(Cl)cc(Cl)c1Cl`: the inhibition is 46.3% (active) in assay [1]; 20.9% (active) in assay [2]; 41% (active) in assay [3]; 15.6% in assay [18]; 88% (active) in assay [20]; 31.1% (active) in assay [21]. In addition, the inhibition in assay [22] was 47.1% (active); in assay [23], 10.2%; in [6] it was 98.9% (active); in assay [24], 11.6% (active); in assay [25] it was 11.5%; in assay [26], 2.09%. Besides, the activation was 24.1% in assay [15], 3.71% in [16], 14.9% in assay [17] and 24.1% (active) in [19].

Take `CCCCOc1ccc(-c2nnc(-c3ccco3)o2)cc1`: the inhibition was 21.3% in [1], -24.1% in [2] and -66.4% in [3].

Take `Cc1ccc(-n2ncc3c(N4CCN(c5ccc(F)cc5)CC4)ncnc32)c(C)c1`: the inhibition in assay [1] is 46.6% (active); in [2] it was 22.4% (active); in assay [3] it was 14.9%.

Turning to `Cc1ccc(-c2cc(C(=O)N/N=C/C=C/c3ccco3)c3ccccc3n2)cc1C`, the inhibition in [1] was -39.2%; in assay [2], 12.6%; in assay [3], -40.9%.

Regarding `CC(C)C[C@@H](N)c1nnc(SCC(=O)c2ccc(Cl)cc2)o1`, the inhibition was 36.7% in assay [1], 10.9% in assay [2] and 9.47% in [3].
